PubChem BioAssay AID1159580 (chemical genetic matrix, 2015)
Values joined by “and” are separate entries in the source; they are usually repeats but may differ in a detail not shown here. Equal values may be shown once. Hit rate of the full screen: of about 5,500 compounds, about 2,000 (36%) were called active. Inconclusive results (about 18%) are left out. Rule as the data show it: active = normalized growth mostly below about 0.91 (no sharp cut-off); inconclusive = no clear call, values can overlap the other calls; inactive = mostly above about 0.92. The list shows a part of the results.

Experiment: chemical genetic growth profiling, strain panel (AID 1159580);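 also: tested at 20 µM; growth read once vehicle control cultures reached saturation at 30 °C; 1 = growth at the plate median or of vehicle wells; lower values mean less growth of the strain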
Conditions: S. cerevisiae deletion strains, growth OD

Measured: normalized growth

COc1ccc([C@H]2Oc3cc(OC)cc(OC)c3C[C@H]2O)cc1
inactive: locus YAL013W, strain DEP1, active compounds read low 1.01 | locus YAL021C, strain ccr4, active compounds read low 1 | locus YAL026C, strain drs2, active compounds read low 0.995 | locus YAL030W, strain snc1, active compounds read low 0.993 | locus YBL061C, strain skt5, active compounds read low 0.997 | locus YBR009C, strain hhf1, active compounds read low 1.01 | locus YBR021W, strain FUR4, active compounds read low 1.06 | locus YBR023C, strain chs3, active compounds read low 1 | locus YBR171W, strain sec66, active compounds read low 0.98 | locus YBR229C, strain ROT2, active compounds read low 1 | locus YBR231C, strain swc5, active compounds read low 1.01 | locus YBR279W, strain paf1, active compounds read low 0.994 | locus YCL011C, strain gbp2, active compounds read low 0.997 | locus YCL016C, strain dcc1, active compounds read low 1 | locus YCL029C, strain bik1, active compounds read low 1.01 | locus YCL061C, strain MRC1, active compounds read low 0.987 | locus YCL069W, strain vba3, active compounds read low 0.996 | locus YCR088W, strain abp1, active compounds read low 0.999 | locus YDL005C, strain med2, active compounds read low 0.996 | locus YDL035C, strain GPR1, active compounds read low 1.05 | locus YDL040C, strain nat1, active compounds read low 1 | locus YDL074C, strain BRE1, active compounds read low 1.12 | locus YDL101C, strain DUN1, active compounds read low 1.01 | locus YDL185W, strain tfp1, active compounds read low 1.01 | locus YDL192W, strain arf1, active compounds read low 1 | locus YDR001C, strain nth1, active compounds read low 0.998 | locus YDR069C, strain doa4, active compounds read low 1.01 | locus YDR101C, strain arx1, active compounds read low 0.983 | locus YDR137W, strain rgp1, active compounds read low 0.867 | locus YDR159W, strain sac3, active compounds read low 0.998 | locus YDR162C, strain NBP2, active compounds read low 1.03 | locus YDR195W, strain ref2 1.05 | locus YDR297W, strain sur2, active compounds read low 1 | locus YDR318W, strain mcm21, active compounds read low 1 | locus YDR334W, strain swr1, active compounds read low 1.01 | locus YDR335W, strain msn5, active compounds read low 1 | locus YDR388W, active compounds read low 1.01 | locus YDR392W, strain spt3, active compounds read low 0.948 | locus YDR502C, strain sam2, active compounds read low 1.01 | locus YEL003W, strain gim4, active compounds read low 0.996 | locus YEL037C, strain rad23, active compounds read low 0.989 | locus YEL061C, strain CIN8 (second series), active compounds read low 1 | locus YEL061C, strain CIN8, active compounds read low 1.02 | locus YER015W, strain faa2, active compounds read low 1 | locus YER016W, strain bim1, active compounds read low 0.994 | locus YER110C, active compounds read low 0.987 | locus YER111C, strain swi4, active compounds read low 0.998 | locus YER155C, strain BEM2 (second series), active compounds read low 1.01 | locus YER155C, strain BEM2, active compounds read low 1 | locus YER167W, strain BCK2, active compounds read low 1 | locus YFR010W, strain ubp6, active compounds read low 1.01 | locus YGL078C, strain dbp3, active compounds read low 1.02 | locus YGL086W, strain mad1, active compounds read low 0.999 | locus YGL167C, strain pmr1, active compounds read low 0.989 | locus YGL173C, strain kem1, active compounds read low 1 | locus YGL227W, strain vid30, active compounds read low 1 | locus YGL240W, strain doc1, active compounds read low 1.01 | locus YGL248W, strain PDE1, active compounds read low 1.05 | locus YGL253W, strain hxk2, active compounds read low 0.996 | locus YGR135W, strain pre9, active compounds read low 1.07 | locus YGR252W, strain gcn5, active compounds read low 1.08 | locus YHR013C, strain ard1, active compounds read low 1.05 | locus YHR027C, strain rpn1, active compounds read low 0.992 | locus YHR030C, strain SLT2, active compounds read low 0.985 | locus YHR079C, strain IRE1 (second series), active compounds read low 1.02 | locus YHR079C, strain IRE1, active compounds read low 0.994 | locus YHR094C, strain hxt1, active compounds read low 1.01 | locus YHR129C, strain ARP1, active compounds read low 1.02 | locus YHR142W, strain chs7, active compounds read low 0.981 | locus YHR200W, strain rpn10, active compounds read low 1.03 | locus YIL066C, strain RNR3, active compounds read low 1.02 | locus YIL073C, strain SPO22, active compounds read low 1.07 | locus YIL125W, strain kgd1, active compounds read low 1 | locus YIR030C, strain dcg1, active compounds read low 0.99 | locus YJL092W, strain hpr5, active compounds read low 0.997 | locus YJL095W, strain BCK1 (second series), active compounds read low 1 | locus YJL095W, strain BCK1, active compounds read low 1.04 and 1 | locus YJL115W, strain asf1, active compounds read low 1.01 | locus YJL129C, strain trk1, active compounds read low 1.04 | locus YJL134W, strain LCB3, active compounds read low 1 | locus YJL154C, strain vps35, active compounds read low 0.989 | locus YJL164C, strain tpk1, active compounds read low 1.01 | locus YJL166W, strain qcr8, active compounds read low 0.994 | locus YJL168C, strain set2, active compounds read low 1 | locus YJL187C, strain SWE1 (second series), active compounds read low 1.03 | locus YJL187C, strain SWE1, active compounds read low 1 | locus YJR043C, strain POL32, active compounds read low 1.08 | locus YJR066W, strain TOR1, active compounds read low 0.938 | locus YKL009W, strain mrt4, active compounds read low 1.03 | locus YKL068W, active compounds read low 1 | locus YKL085W, strain MDH1 (second series), active compounds read low 0.99 | locus YKL085W, strain MDH1, active compounds read low 0.99 | locus YKL160W, strain elf1, active compounds read low 0.994 | locus YKL190W, strain CNB1, active compounds read low 1.02 | locus YKR001C, strain vps1, active compounds read low 0.99 | locus YKR026C, strain gcn3, active compounds read low 0.999 | locus YKR091W, strain srl3, active compounds read low 1 | locus YLL001W, strain dnm1, active compounds read low 0.988 | locus YLL026W, active compounds read low 1 | locus YLL041C, strain sdh2, active compounds read low 0.985 | locus YLR027C, strain aat2, active compounds read low 0.997 | locus YLR039C, strain RIC1, active compounds read low 1.1 | locus YLR058C, strain SHM2, active compounds read low 1.01 | locus YLR102C, strain apc9, active compounds read low 0.997 | locus YLR113W, strain HOG1, active compounds read low 0.983 | locus YLR221C, strain rsa3, active compounds read low 1 | locus YLR258W, strain gsy2, active compounds read low 0.995 | locus YLR262C, strain YPT6 (second series), active compounds read low 0.914 | locus YLR268W, strain sec22, active compounds read low 1.01 | locus YLR320W, strain mms22, active compounds read low 0.999 | locus YLR342W, strain FKS1 (second series), active compounds read low 0.997 | locus YLR342W, strain FKS1, active compounds read low 0.994 | locus YLR357W, strain rsc2, active compounds read low 1.07 | locus YLR370C, strain arc18, active compounds read low 0.99 | locus YLR371W, strain rom2, active compounds read low 1.04 | locus YLR384C, strain iki3, active compounds read low 0.994 | locus YLR418C, strain cdc73, active compounds read low 1.06 | locus YML016C, strain PPZ1, active compounds read low 0.998 | locus YML032C, strain rad52, active compounds read low 1.01 | locus YML120C, strain ndi1, active compounds read low 1.01 | locus YML124C, strain tub3, active compounds read low 1 | locus YMR058W, strain fet3, active compounds read low 0.997 | locus YMR078C, strain ctf18, active compounds read low 1.01 | locus YMR125W, strain sto1, active compounds read low 1.01 | locus YMR129W, active compounds read low 1 | locus YMR205C, strain PFK2, active compounds read low 1.02 | locus YMR223W, strain ubp8, active compounds read low 1 | locus YMR231W, strain pep5, active compounds read low 0.989 | locus YMR307W, strain GAS1, active compounds read low 1.31 | locus YNL067W, strain RPL9B, active compounds read low 1.02 | locus YNL071W, strain lat1, active compounds read low 0.994 | locus YNL183C, strain NPR1, active compounds read low 0.932 | locus YNL209W, strain ssb2, active compounds read low 0.994 | locus YNL233W, strain BNI4, active compounds read low 1.06 | locus YNL248C, strain rpa49, active compounds read low 1.01 | locus YNL250W, strain rad50, active compounds read low 1.05 | locus YNL271C, strain bni1, active compounds read low 0.995 | locus YNL298W, strain CLA4, active compounds read low 0.975 | locus YNL307C, strain MCK1, active compounds read low 1.02 | locus YNL322C, strain KRE1 (second series), active compounds read low 1 | locus YNL322C, strain KRE1, active compounds read low 1.01 | locus YNR049C, strain mso1, active compounds read low 1 | locus YNR052C, strain pop2, active compounds read low 1.02 | locus YOL012C, strain htz1 1.39 | locus YOL147C, strain pex11, active compounds read low 0.994 | locus YOR001W, strain rrp6, active compounds read low 0.992 | locus YOR061W, strain CKA2, active compounds read low 1 | locus YOR069W, strain VPS5, active compounds read low 0.996 | locus YOR070C, strain gyp1, active compounds read low 0.99 | locus YOR080W, strain dia2, active compounds read low 1.01 | locus YOR083W, strain WHI5, active compounds read low 0.993 | locus YOR106W, strain vam3, active compounds read low 0.999 | locus YOR136W, strain idh2, active compounds read low 1 | locus YOR144C, strain elg1, active compounds read low 1 | locus YOR184W, strain ser1, active compounds read low 0.94 | locus YOR231W, strain MKK1, active compounds read low 1 | locus YOR265W, strain rbl2, active compounds read low 0.999 | locus YOR270C, strain vph1, active compounds read low 0.976 | locus YOR290C, strain snf2, active compounds read low 1.01 | locus YOR316C, strain cot1, active compounds read low 1.02 | locus YPL051W, strain arl3, active compounds read low 0.984 | locus YPL055C, strain LGE1, active compounds read low 1.09 | locus YPL078C, strain atp4, active compounds read low 0.995 | locus YPL106C, strain sse1, active compounds read low 1.07 | locus YPL240C, strain hsp82, active compounds read low 0.986 | locus YPL256C, strain CLN2, active compounds read low 0.972 | locus YPR119W, strain clb2, active compounds read low 0.99 | locus YPR141C, strain kar3, active compounds read low 0.998 | locus YPR163C, strain tif3, active compounds read low 1.01 | locus YPR167C, strain met16, active compounds read low 1.01 | strain wtn01, active compounds read low 0.992
